Screening data from PubChem.
Hits are enriched below; roughly 27% of the tested compounds scored in any of these assays.
CYP2C19 activ: human CYP2C19 activators, primary screen, biochemical, luminescence; activation factor at 5 µM; Cytochrome P450 2C19 (Homo sapiens), P33261; recombinant CYP2C19, luciferin-H EGE luminescence; active compounds read high; 0 = fully inhibited enzyme, 1 = untreated enzyme; 96,000 tested, under 10 active;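 active = activation factor of at least 2 at 5 µM in the primary screen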;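 also: 0 = wells with 2.5 mM tranylcypromine and 1 = vehicle-only wells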
CYP2C19 inhib: blockers of cytochrome P450 2C19 activity – biochemical, luminescence, ADME assay, primary screen | P33261 | inhibition, % at 5 µM | 96,000 compounds, 21% hits | CYP2C19 Supersomes, luciferin-H EGE luminescence, 30 min;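 active = CYP2C19 inhibition above a set limit at 5 µM in the primary screen, cut at about 50% in these data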;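 also: plate controls were negative control wells for no effect and 2.5 mM tranylcypromine positive control for full effect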
CYP2C9 inh: blockers of cytochrome P450 2C9 activity – biochemical, luminescence, ADME assay, primary screen | P11712 | inhibition, % at 5 µM | 96,000 compounds, 20% hits | CYP2C9 Supersomes, luciferin-H conversion;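 active = blocking of liver enzyme CYP2C9 beyond about 50% at 5 µM, limit read from the data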
Cav32 inh: Cav3.2 calcium influx blockers – cell-based, Fluo-4 calcium fluorescence, FDSS, MLSMR library, primary screen; Cav3.2-expressing cells; active compounds read low; B-score at 10 µM; 100,000 compounds, 4% hits;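 active = single-dose well whose peak fluorescence ratio is a statistical outlier from its plate by either plate-standardised score or position-corrected B-score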
Pyk2 oligo antag: antagonists of Pyk2 self-association, primary screen, Q293 cells, FERM NanoBiT luminescence, HTS; Protein-tyrosine kinase 2-beta (Homo sapiens), Q14289; active compounds read low; z-score (the deposit names both 25 µM and 10 µM); 99,000 compounds, 0.83% hits;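 active = Z-score of -3 or lower, scaled per plate to the spread of control and sample wells; inactive = z-score above -3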;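 also: negative z-score means lost luminescence so less FERM oligomerization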
CYP2C9 act: human CYP2C9 activators, primary screen, biochemical, luminescence; Cytochrome P450 2C9 (Homo sapiens), P11712; recombinant CYP2C9, luciferin-H conversion; active compounds read high; factor 1 = untreated enzyme, 0 = blocked; activation factor at 5 µM; 96,000 compounds, 1.4% hits; AID 1024, 2008;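 active = activation factor of 2 or more for CYP2C9 at a 5 µM dose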;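 also: 0 = sulfaphenazole-blocked wells and 1 = vehicle-only wells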
Active calls of the source: *; . = no result shown.

SMILES	CYP2C19 activ	CYP2C19 inhib	CYP2C9 inh	Cav32 inh	Pyk2 oligo antag	CYP2C9 act
Cc1onc(-c2ccccc2)c1C(=O)N1CCN(C/C=C/c2ccccc2)CC1	1	5	14	.	.	0.9
Cc1ccc2nc(NC(=O)c3ccc(Cn4cc(Cl)cn4)o3)sc2c1	.	.	.	0.015	-2.4	.
CCOC(=O)CN1C(=O)SC(CC(=O)Nc2nccs2)C1=O (configuration not stated)	0.7	27	35	-0.13	-1.2	0.7
CCCCN(CC)C(=O)Cc1c(C(=O)O)[nH]c2ccc(Cl)cc12	0	96*	95*	-2	0.23	0
COC(=O)c1sc(NC(=O)COc2ccccc2OC)nc1C	0.7	30	67*	0.35	-0.32	0.3
C#CCOC(=O)C(NC(=O)c1ccccc1)=C1CCCCC1	0.6	39	68*	0.0047	0.53	0.3
O=[N+]([O-])c1ccc2c(c1)C(N1CCOCC1)/C(=C/COc1ccc(F)cc1)O2 (configuration not stated)	0.2	84*	54*	-7.3*	-0.46	0.5
Cc1ccc(Cn2ncc3c(N4CCN(Cc5ccc(Cl)cc5)CC4)ncnc32)cc1	0.9	9	34	.	0.3	0.7
Cc1ccccc1Cn1cc(NC(=O)c2nc3ncccn3n2)cn1	0.9	13	28	-0.057	0.23	0.7
Cc1ccc(Sc2ccc(N)cc2C#N)cc1	.	.	.	-2.1	0.44	.
CCN1CCN(c2cc(=O)n(-c3cc(Cl)ccc3C)c(=O)[nH]2)CC1	0.8	20	60*	-0.22	1.1	0.4
O=C(OCN1C(=O)c2ccccc2C1=O)c1ccccc1	0.3	68*	-61	.	0.29	1.6
Cc1cc(=O)oc(C)c1C(=O)N[C@@H]1CCCCNC1=O	1.1	-12	-10	0.41	0.03	1.1
CC(NC(=O)Cn1nnc(-c2ccncc2)n1)c1ccccc1 (configuration not stated)	.	.	.	1	.	.
Cc1ccc(S(=O)(=O)N(C)CC(=O)Nc2cccc(C)n2)cc1	0.8	23	-25	0.81	0.34	1.3
C=CCn1c(SCC(=O)N(C)C2CCS(=O)(=O)C2)nnc1-c1ccncc1 (configuration not stated)	1	-5	-11	.	-0.41	1.1
CCSc1nnc(NC(=O)CSc2nc(CC)nc3c2c(=O)n(C)c(=O)n3C)s1	0.7	29	28	1	.	0.7
O=[N+]([O-])c1ccc(Cl)c(/C=N/Nc2nc(N3CCOCC3)nc(N3CCOCC3)n2)c1	0.8	19	12	0.46	-0.43	0.9
O=C(Nc1nc(-c2nc3ccccc3s2)cs1)c1ccc(S(=O)(=O)N2CCOCC2)cc1	0.9	11	29	.	-3.6*	0.7
Cc1cc(C)n(C(=O)CCCCCCCCC(=O)n2nc(C)cc2C)n1	0.3	71*	58*	-0.66	0.62	0.4
CCOc1ccc(S(=O)(=O)Nc2ccc(S(=O)(=O)N3CCCCC3)cc2)cc1	0.5	53*	86*	-5.2	-3	0.1
CCN(CCCNC(=O)CCCN1C(=O)COc2ccc(C)cc21)c1cccc(C)c1	0.5	50*	58*	-3.1	0.37	0.4
O=C(NCc1ccco1)C1CCN(c2nc3ccccc3n2Cc2ccccc2F)CC1	0.7	33	23	-7.1*	.	0.8
CCOC(=O)c1sc(NC(C)=O)nc1-c1ccccc1	1	2	19	2.2	-0.28	0.8
C=CCn1c(-c2c[nH]c3ccccc23)n[nH]c1=S	0.8	20	22	-0.85	-0.1	0.8
SMILES	CYP2C19 activ	CYP2C19 inhib	CYP2C9 inh	Cav32 inh	Pyk2 oligo antag	CYP2C9 act
O=C(CCc1nc2cccnc2n1Cc1ccccc1)NCCc1ccc(Cl)cc1	0.3	71*	69*	-7.2*	-1.1	0.3
COc1ccccc1C(c1nnnn1CCc1ccccc1)N1CCN(c2ccccc2)CC1 (configuration not stated)	0.7	31	33	-5.9*	-2	0.7
O=C(O)COc1ccc2c(c1)OCCO2	1.1	-7	-10	0.39	1.3	1.1
Cc1ccc(S(=O)(=O)/C(C#N)=C/c2c(N3CC(C)OC(C)C3)nc3c(C)cccn3c2=O)cc1 (configuration not stated)	0.9	7	72*	-2.7	-1.8	0.3
COc1ccc(NC(=O)CN2CCN(C3c4ccccc4-c4ccccc43)CC2)cc1	0.4	59*	95*	-0.56	-0.41	0.1
O=C(Nc1ccc(F)cc1)N1CCN(C/C=C/c2ccccc2)CC1	0.6	42	51*	-1.8	-1.3	0.5
CCO[C@@H]1OC(C(N)=O)=C[C@H](c2ccc3c(c2)OCO3)[C@H]1CCCO	.	.	.	0.33	.	.
Cc1cc(C)n(C(=O)CSc2nnc(SCC(=O)n3nc(C)cc3C)s2)n1	1.2	-20	-15	0.19	-0.43	1.1
O=C(CSc1nnnn1-c1cccc2c1CCCC2)N1CCCC1	.	.	.	1	1.5	.
CCN1C(=O)CC(C(=O)Nc2ccc(F)cc2)SC1=Nc1cccc(OC)c1 (configuration not stated)	0.4	62*	84*	.	-1.4	0.2
NC(=O)COC(=O)C(Cc1ccccc1)NS(=O)(=O)c1ccccc1F (configuration not stated)	0.4	58*	19	-0.9	0.33	0.8
Cc1ccccc1OCc1nc(-c2ccccc2)no1	1	-1	-8	-1.2	-0.41	1.1
COc1cccc(C2(O)CCN(C(=O)C3CCC3)CC2)c1	0.4	64*	47	0.15	0.5	0.5
CCOc1cc(Cl)c(NC(=O)c2ccco2)cc1OCC	.	.	.	.	2.7	.
COc1nc(N(C#N)CC(N)=O)nc(N2CCCC2)n1	1	-4	-2	0.43	0.36	1
O=C(NCCC1=CCCCC1)N[C@@H](Cc1ccccc1)C(=O)O	0.9	7	-1	-1.3	0.62	1
CCOC(=O)CSc1nc2ccccc2c(=O)n1CC1CCCC1	.	.	.	-3.5*	-0.33	.
CCOC(=O)N1CCN(C(=O)Cn2cc3c(n2)CCCC3)CC1	0.9	10	2	1	0.25	1
Cc1cccc(Nc2nc(NC(C)C)nc(Oc3ccc(=O)n(C)n3)n2)c1	0.8	16	53*	0.021	-0.18	0.5
Cc1cc(C)c2oc(-c3ccc(C)c(NC(=S)NC(=O)/C=C/c4ccco4)c3)nc2c1	0	97*	45	-0.36	-0.22	0.5
Cn1ncc([N+](=O)[O-])c1C(=O)N1CCOCC1	1	5	-1	0.076	0.25	1
